Laboratory results: the supplement of paper PMC10127200
Where a name gives a salt, the structure may show the parent alone.

Tests used:
Assay in all cases: Euclidean distance of Cell Painting phenotypic profile (signed KS, 77 features) to DMSO centroid (dimensionless distance); 5 or 10 uM (library dependent); higher = stronger phenotypic change vs DMSO (phenoactivity)
Details in all cases: 48 h
786-O = test system: 786-O
How it was run: (§1)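 At 10 or 5 uM, as set by the library, and 0.1% DMSO final, compounds were applied for 48 h to five cancer lines and one healthy fibroblast line. Stained cells were imaged confocally at 20X in 9 fields per well, and Harmony extracted 77 features scored as signed Kolmogorov-Smirnov statistics against vehicle wells on the same plate. Profiles underwent plate-position correction, correlation weighting and replicate averaging at the top dose. Phenoactivity is the Euclidean distance from each such profile to the median vehicle profile.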

A549 = test system: A549
How it was run: as §1

DU145 = test system: DU145
How it was run: as §1

FB = test system: FB
How it was run: as §1

HEPG2 = test system: HEPG2
How it was run: as §1

OVCAR4 = test system: OVCAR4
How it was run: as §1

Cn1nnc2c(C(N)=O)ncn2c1=O [Temozolomide]
Euclidean distance (786-O): 1.44
Euclidean distance (A549): 0.97
Euclidean distance (DU145): 2.71
Euclidean distance (FB): 0.972
Euclidean distance (HEPG2): 1.44
Euclidean distance (OVCAR4): 0.619

COc1ccc(NC(=O)c2ccc(C(=N)N(C)C)cc2)c(C(=O)Nc2ccc(Cl)cn2)c1 [Betrixaban]
Euclidean distance (786-O): 1.22
Euclidean distance (A549): 0.664
Euclidean distance (DU145): 0.647
Euclidean distance (FB): 0.875
Euclidean distance (HEPG2): 0.841
Euclidean distance (OVCAR4): 0.904

O=c1c2ccccc2oc2ccccc12 [Xanthone]
Euclidean distance (786-O): 1
Euclidean distance (A549): 1.28
Euclidean distance (DU145): 1.24
Euclidean distance (FB): 1.02
Euclidean distance (HEPG2): 0.607
Euclidean distance (OVCAR4): 1.14

NC1=NCC2c3ccccc3Cc3ccccc3N12 (stereo not drawn) [Epinastine HCl]
Euclidean distance (786-O): 1.16
Euclidean distance (A549): 1.15
Euclidean distance (DU145): 1.13
Euclidean distance (FB): 1.2
Euclidean distance (HEPG2): 0.717
Euclidean distance (OVCAR4): 1.43

Cn1cc(-c2ccc3c(c2)ncn3-c2cc(NS(=O)(=O)C3CC3)cc(-c3ccc(F)cc3F)c2)cn1
Euclidean distance (786-O): 2.53
Euclidean distance (A549): 1.64
Euclidean distance (DU145): 1.26
Euclidean distance (FB): 4.3
Euclidean distance (HEPG2): 1.6
Euclidean distance (OVCAR4): 2.75

O=C(O)CCCC[C@@H]1SC[C@@H]2NC(=O)N[C@@H]21 [Biotin (Vitamin B7)]
Euclidean distance (786-O): 0.776
Euclidean distance (A549): 0.871
Euclidean distance (DU145): 0.982
Euclidean distance (FB): 0.902
Euclidean distance (HEPG2): 0.533
Euclidean distance (OVCAR4): 1.23

NS(=O)(=O)c1ccccc1 [Benzenesulfonamide]
Euclidean distance (786-O): 1.16
Euclidean distance (A549): 0.87
Euclidean distance (DU145): 1.05
Euclidean distance (FB): 1.27
Euclidean distance (HEPG2): 0.909
Euclidean distance (OVCAR4): 0.962

CC(=O)Oc1cc2c(s1)CCN(C(C(=O)C1CC1)c1ccccc1F)C2 (stereo not drawn) [Prasugrel Hydrochloride]
Euclidean distance (786-O): 0.877
Euclidean distance (A549): 0.726
Euclidean distance (DU145): 0.888
Euclidean distance (FB): 0.495
Euclidean distance (HEPG2): 0.448
Euclidean distance (OVCAR4): 0.803

CCC(=O)c1c(O)cc(O)cc1O [Flopropione]
Euclidean distance (786-O): 1.34
Euclidean distance (A549): 0.879
Euclidean distance (DU145): 1.2
Euclidean distance (FB): 1.39
Euclidean distance (HEPG2): 0.447
Euclidean distance (OVCAR4): 1.04

COc1cc(C(=O)NS(=O)(=O)c2ccccc2C)ccc1Cc1cn(C)c2ccc(NC(=O)OC3CCCC3)cc12 [Zafirlukast]
Euclidean distance (786-O): 0.974
Euclidean distance (A549): 1.5
Euclidean distance (DU145): 1.22
Euclidean distance (FB): 1.21
Euclidean distance (HEPG2): 0.548
Euclidean distance (OVCAR4): 1.34

CN(C)c1ccc(C(=C2C=CC(=[N+](C)C)C=C2)c2ccc(N(C)C)cc2)cc1 [Crystal Violet]
Euclidean distance (786-O): 3.55
Euclidean distance (A549): 2.83
Euclidean distance (DU145): 3
Euclidean distance (FB): 2.46
Euclidean distance (HEPG2): 3.45
Euclidean distance (OVCAR4): 2.56

COc1cc(N2CCC(N3CCN(C)CC3)CC2)ccc1Nc1ncc(Cl)c(Nc2ccccc2P(C)(C)=O)n1
Euclidean distance (786-O): 1.49
Euclidean distance (A549): 2.29
Euclidean distance (DU145): 2.68
Euclidean distance (FB): 4.2
Euclidean distance (HEPG2): 1.51
Euclidean distance (OVCAR4): 1.74

Nc1ccccc1NC(=O)c1ccc(CNc2nccc(-c3cccnc3)n2)cc1 [Mocetinostat (MGCD0103)]
Euclidean distance (786-O): 3.18
Euclidean distance (A549): 3.33
Euclidean distance (DU145): 2.95
Euclidean distance (FB): 3.48
Euclidean distance (HEPG2): 3.36
Euclidean distance (OVCAR4): 3.38

Cc1nnc(NS(=O)(=O)c2ccc(N)cc2)s1 [Sulfamethizole]
Euclidean distance (786-O): 1.54
Euclidean distance (A549): 0.798
Euclidean distance (DU145): 1.76
Euclidean distance (FB): 0.908
Euclidean distance (HEPG2): 0.498
Euclidean distance (OVCAR4): 1.11

N#C[C@@H]1CCCN1C(=O)CNC12CC3CC(CC(O)(C3)C1)C2 [Vildagliptin (LAF-237)]
Euclidean distance (786-O): 1.09
Euclidean distance (A549): 1.02
Euclidean distance (DU145): 1.43
Euclidean distance (FB): 0.918
Euclidean distance (HEPG2): 0.836
Euclidean distance (OVCAR4): 1.21

N=C(N)N/N=C/c1c(Cl)cccc1Cl [Guanabenz Acetate]
Euclidean distance (786-O): 1.25
Euclidean distance (A549): 1.29
Euclidean distance (DU145): 1.12
Euclidean distance (FB): 0.609
Euclidean distance (HEPG2): 0.842
Euclidean distance (OVCAR4): 1.77

COc1ccc2cc3[n+](cc2c1OC)CCc1cc2c(cc1-3)OCO2 [Berberine Sulfate]
Euclidean distance (786-O): 1.66
Euclidean distance (A549): 2.46
Euclidean distance (DU145): 1.4
Euclidean distance (FB): 2.36
Euclidean distance (HEPG2): 1.68
Euclidean distance (OVCAR4): 2.08

O=C(O)Cc1cccc(OCCCN(Cc2cccc(C(F)(F)F)c2Cl)CC(c2ccccc2)c2ccccc2)c1
Euclidean distance (786-O): 1.18
Euclidean distance (A549): 0.78
Euclidean distance (DU145): 0.825
Euclidean distance (FB): 1.32
Euclidean distance (HEPG2): 0.721
Euclidean distance (OVCAR4): 0.79

CC(C)(O)CNc1nc(Nc2ccnc(C(F)(F)F)c2)nc(-c2cccc(C(F)(F)F)n2)n1 [Enasidenib (AG-221)]
Euclidean distance (786-O): 1.17
Euclidean distance (A549): 0.727
Euclidean distance (DU145): 1.69
Euclidean distance (FB): 1.4
Euclidean distance (HEPG2): 1.82
Euclidean distance (OVCAR4): 1

NCCNc1ccc(NCCN)c2c1C(=O)c1ccncc1C2=O [Pixantrone Maleate]
Euclidean distance (786-O): 4.41
Euclidean distance (A549): 3.32
Euclidean distance (DU145): 3.46
Euclidean distance (FB): 4.14
Euclidean distance (HEPG2): 4.48
Euclidean distance (OVCAR4): 3.49

CN(C)CCC=C1c2ccccc2C(C)(C)c2ccccc21 [Melitracen hydrochloride]
Euclidean distance (786-O): 1.33
Euclidean distance (A549): 1.82
Euclidean distance (DU145): 2.27
Euclidean distance (FB): 2.65
Euclidean distance (HEPG2): 1.5
Euclidean distance (OVCAR4): 1.37

OCc1cc([C@@H](O)CNCCCCCCOCCOCc2c(Cl)cccc2Cl)ccc1O [Vilanterol Trifenate]
Euclidean distance (786-O): 1.28
Euclidean distance (A549): 0.985
Euclidean distance (DU145): 1.38
Euclidean distance (FB): 1.28
Euclidean distance (HEPG2): 0.721
Euclidean distance (OVCAR4): 1.76

CN(C)Cc1ccc(S(=O)(=O)n2ccc(/C=C/C(=O)NO)c2)cc1 [Resminostat]
Euclidean distance (786-O): 2.67
Euclidean distance (A549): 2.99
Euclidean distance (DU145): 2.58
Euclidean distance (FB): 3.52
Euclidean distance (HEPG2): 2.9
Euclidean distance (OVCAR4): 2.81

O=C(c1c(F)ccc(NS(=O)(=O)N2CC[C@@H](F)C2)c1F)c1c[nH]c2ncc(-c3cnc(C4CC4)nc3)cc12
Euclidean distance (786-O): 1.42
Euclidean distance (A549): 1.86
Euclidean distance (DU145): 2.02
Euclidean distance (FB): 2.6
Euclidean distance (HEPG2): 1.2
Euclidean distance (OVCAR4): 1.44

O=C(Cc1ccc(-c2ccc(OCCN3CCOCC3)cc2)cn1)NCc1ccccc1
Euclidean distance (786-O): 3.21
Euclidean distance (A549): 3.15
Euclidean distance (DU145): 4.51
Euclidean distance (FB): 2.74
Euclidean distance (HEPG2): 3.85
Euclidean distance (OVCAR4): 2.99

C[C@H]1COc2c(N3CCN(C)CC3)c(F)cc3c(=O)c(C(=O)O)cn1c23 [Levofloxacin]
Euclidean distance (786-O): 1.07
Euclidean distance (A549): 1.12
Euclidean distance (DU145): 0.658
Euclidean distance (FB): 0.922
Euclidean distance (HEPG2): 0.532
Euclidean distance (OVCAR4): 1.03

CCOc1cc2ncc(C#N)c(Nc3ccc(OCc4ccccn4)c(Cl)c3)c2cc1NC(=O)/C=C/CN(C)C [Neratinib (HKI-272)]
Euclidean distance (786-O): 2.26
Euclidean distance (A549): 2.39
Euclidean distance (DU145): 2.02
Euclidean distance (FB): 4.01
Euclidean distance (HEPG2): 0.96
Euclidean distance (OVCAR4): 2.16

CCC[C@H](N[C@@H](C)C(=O)N1[C@H](C(=O)O)C[C@@H]2CCCC[C@@H]21)C(=O)OCC [Perindopril Erbumine]
Euclidean distance (786-O): 1.37
Euclidean distance (A549): 0.943
Euclidean distance (DU145): 1.24
Euclidean distance (FB): 0.906
Euclidean distance (HEPG2): 1.41
Euclidean distance (OVCAR4): 0.854
